HepG2 tox – kills HepG2 cells in TGF-b inhibitor counter-screen. AID 588856. Potency, µM (series often up to 46.1 µM), inactives show top-dose activity change, negative = cytotoxicity, hits mostly cytotoxic. HepG2 CAGA-GFP viability, ATP luminescence, 18 h. actives 0.76% (n = 410,000)
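CellTiter-Glo luminescence gave cytotoxicity after 18 hours at 37 degrees C. The cells were HepG2 CAGA-GFP in 1% FBS DMEM, stimulated with 500 pg/mL TGF-beta after compound addition. %Activity was normalised to no-cell wells (complete cell-killing) and DMSO (no toxicity), and curves were fitted and classified.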
ATXN2 expr inh – ATXN2 expression inhibition. Potency, µM (top dose mostly 57 µM), for inactives: top-dose activity change, negative = inhibition, hits mostly inhibitors. HEK-293 ATXN2-luciferase reporter, luminescence, 24 h. actives 0.72% (n = 360,000). AID 1745845; note: % is set by controls: 0 for no effect and ±100 for the full control effect; nearly all actives have a fitted effect of over 55% in size
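ATXN2-luciferase reporter cells (luciferase flanked by upstream and downstream ATXN2 gene portions) were treated 24 h at 37 °C with compounds at up to 57 uM. SteadyGlo luminescence gave expression; GF-AFC fluorescence gave viability.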
DT40 TDP1 CPT – growth inhibition of DT40 Tdp1-/-;hTDP1 cells with camptothecin (screen for TDP1 inhibitors); actives 12% (n = 420,000); Potency, µM (titrated, usually from 46.2 µM), without a hit: at the highest dose activity change, negative = growth inhibition, hits mostly inhibitors; chicken DT40 Tdp1-/-;hTDP1 cells + 20 nM CPT, ATP luminescence, 48 h; AID 686979; note: % is set by controls: 0 for no effect and ±100 for the full control effect; nearly all actives have a fitted effect of over 55% in size
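Chicken DT40 Tdp1-/- cells stably complemented with human TDP1 were seeded at 400 cells/well in medium containing 20 nM camptothecin, exposed to pin-transferred compounds, and grown at 37 °C for at least 48 hr. Viability was read as ATP luminescence.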
TGFb SMAD3 inh – blocks TGF-b signaling; AID 588855; Potency, µM (titrated, usually from 46.1 µM), for the others: at the top dose activity, negative = inhibition, most hits filed as inhibitors; HepG2 CAGA-GFP TGF-b/SMAD3 reporter, GFP fluorescence, 18 h; TGF-beta stimulated, 500 pg/mL final; actives 1.2% (n = 410,000); note: % is set by controls: 0 for no effect and ±100 for the full control effect; nearly all actives have a fitted effect of over 65% in size
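Smad-responsive CAGA-GFP expression was quantified in HEPG2 cells exposed to compounds and 500 pg/mL final TGF-beta for 18 h at 37 degrees C; unstimulated wells defined full inhibition.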
TDP1 cell noCPT – qHTS for Inhibitors of human tyrosyl-DNA phosphodiesterase 1 (TDP1): qHTS in cells in absence of CPT; DT40 Tdp1-/- hTDP1 cells, no CPT, ATP luminescence, 48 h; Potency, µM (titrated, usually from 46.2 µM), for the others: at the top dose activity change, negative = growth inhibition, hits mostly inhibitors; actives 15% (n = 420,000); AID 686978, 2013; note: % is set by controls: 0 for no effect and ±100 for the full control effect; nearly all actives have a fitted effect of over 55% in size
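Luminescent ATP content (CellTiter-Glo) served as the growth readout. Knockout chicken DT40 cells expressing human TDP1 were exposed to compounds without camptothecin for a minimum 48 hr at 37 °C.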
ATXN viability – viability counter-screen for ATXN expression inhibitors | Potency, µM (doses to about 56.7 µM), usual class: cytotoxic | S2 cells (HEK-293 line with an ATXN2-luciferase reporter) viability, CellTiter-Fluor protease fluorescence, 24 h | actives 0.49% (n = 400,000) | AID 651635; note: nearly all actives have a fitted effect of over 40% in size
An asterisk follows results filed as active; i = inactive; u = inconclusive; x = not tested or not shown; [ ] = remark or other dose. Most compounds without a hit are left out; they make up all but 17% or so of the library. Calls come from the whole dose curve; as a rule, active = well fitted curve in the direction sought with a large enough effect; inconclusive = small, poorly fitted or top-dose-only effect, or another doubt; inactive = no such curve, though single readings can be large; an effect the other way counts as inactive or inconclusive. Potency is the fitted concentration of half-maximal effect.

SMILES	HepG2 tox	ATXN2 expr inh	DT40 TDP1 CPT	TGFb SMAD3 inh	TDP1 cell noCPT	ATXN viability
C[C@H]1CN([C@@H](C)CO)C(=O)CCCn2nncc2CO[C@@H]1CN(C)Cc1ccc(-c2ccccc2)cc1	-44%	u	9.2µM*	u	10µM*	u
COc1ccc(NC(=O)Cn2ncc3c([nH]c4ccccc43)c2=O)cc1Cl	10%	1%	4%	11%	u	i
CCOC(=O)CSc1nc2c(sc3ccccc32)c(=O)n1Cc1ccc(C)cc1	0%	-5%	21µM*	-23%	u	i
CCCn1c(C)cc(C(=O)CSc2nc3nc(C)cc(C)n3n2)c1C	23%	2%	u	0%	u	u
CC(OC(=O)c1nn(C)c(=O)c2ccccc12)C(=O)Nc1ccc(S(N)(=O)=O)cc1 (centres undefined)	-3%	5%	9%	-2%	-2%	i
COc1ccc2nc(C)cc(N3CC(C)OC(C)C3)c2c1 (centres undefined)	2%	-4%	u	13%	-30%	i
CC1CCc2sc(C(=O)OCC(=O)NCc3ccccc3)cc2C1 (centres undefined)	-33%	-21%	21µM*	u	18µM*	i
Cc1cccc(C)c1C(=NCCN(C)C)c1ccccc1	-21%	0%	1%	0%	-10%	i
COc1cc(C(=O)Nc2nnc(C3CC3)s2)ccc1OCc1c(C)noc1C	5%	8%	-2%	5%	-1%	i
CC1CN(CC(=O)N2CCN(Cc3nccn3C)CC2)Cc2cc(Cl)ccc2O1 (centres undefined)	x	x	5%[9.04 µM]	x	-3%	i
CC1=C(c2ccc(C)cc2)S(=O)(=O)N=C1N1CCN(c2ccccc2)CC1	8%	x	-12%	-6%	-13%	x
CCCc1nc2ccccc2c(C(=O)OCC(=O)NCc2ccc3c(c2)OCO3)c1CC	-26%	-21%	u	u	u	i
Cc1ccc(-c2nc3ccc(Cl)cc3c(=O)n2O)cc1	-22%	3%	u	-12%	16µM*	i
COc1ccc(CC(=O)OC(C)C(=O)NC2CCCCC2C)cc1 (centres undefined)	0%	4%	2%	3%	-28%	i
CCSc1nnc(NC(=O)C(C(F)(F)F)C(F)(F)F)s1	-11%	4%	u	0%	u	i
COCC1CCCN(C(=O)c2ccc3oc(Cc4ccc(Cl)cc4)nc3c2)C1 (centres undefined)	-2%	-10%	23µM*	-27%	8.2µM*	i
CCn1c2c(c(=O)n3ncc(C(=O)N4CCN(c5ccc(Cl)cc5)CC4)c13)CN(Cc1ccc(OC)cc1)CC2	-34%	u	2.3µM*	u	1.6µM*	u
COCCNC(=O)c1cccc(-n2c(C)nc3cccnc32)c1	3%	x	-3%	-13%	-13%	x
Cc1c(C)n2c3c(cccc13)CC2	-4%	1%	0%	-10%	-5%	i
CSCCC(NC(=O)c1cc(S(=O)(=O)N2CCOCC2)ccc1C)c1nc2ccccc2[nH]1 (centres undefined)	-12%	6%	11%	0%	25%	i
Cc1ccccc1N1CCN(CCc2nnc3n2CCCC3)CC1	x	8%	u	x	u	i
O=C(CCNC(=O)c1ccc(Br)cc1)NNC(=O)c1ccccc1O	-35%	-7%	u	u	23µM*	i
CCOCCOc1nc2c(c(=O)n(C)c(=O)n2C)n1Cc1ccc(C)cc1	-7%	3%	u	-1%	8.2µM*	i
CCN(CC)CCCNC(=O)c1cc(Nc2ccc(OC)cc2)nc2ccccc12	6%	-23%	18µM*	21%	23µM*	i
Cc1c(Cl)cccc1-n1cnc(=O)c2ccccc21	4%	-11%	0%	-10%	-12%	i
SMILES	HepG2 tox	ATXN2 expr inh	DT40 TDP1 CPT	TGFb SMAD3 inh	TDP1 cell noCPT	ATXN viability
CN(Cc1nc2ccccc2c(=O)[nH]1)C(=O)c1cccc(S(=O)(=O)N2CCCC2)c1	-3%	6%	-17%	1%	7%	i
COc1ccc(/C=C/C(=O)OCC(=O)NCC2CCCO2)cc1 (centres undefined)	-3%	1%	-19%	-2%	16%	i
C[C@@H]1CN([C@H](C)CO)C(=O)c2cc(NS(=O)(=O)c3ccc(F)cc3)ccc2O[C@@H]1CN(C)Cc1ccc(Cl)c(Cl)c1	-100%	u	u	11µM*	u	u
CN(NS(=O)(=O)c1ccc(F)cc1)c1ncc(C(F)(F)F)cc1Cl	-1%	-4%	-1%	5%	-14%	i
CS(=O)(=O)N1N=C(c2ccc(Br)cc2)CC1c1cccs1 (centres undefined)	-8%	56%	21µM*	-23%	26µM*	i
COc1ccc(NS(=O)(=O)c2cccc(NC(=O)C3=NN(c4ccccc4)C(=O)CC3)c2)cc1	-21%	x	u	u	15µM*	i
C=C1C(=O)O[C@@H]2[C@H]1[C@@H](OC(=O)/C(C)=C/C)C/C(C)=C\C(=O)/C=C(\C)[C@@H]2O	11µM*	6.3µM*	1.5µM*	7.1µM*	2.1µM*	10µM*
O=C(Nc1ccc(N2CCCC2)c(Cl)c1)c1ccc([N+](=O)[O-])o1	-79%	39%	8.2µM*	u	18µM*	i
O=C(CCn1c(=O)c2cccn2c2cccnc21)NCc1ccccc1F	-23%	x	-2%	-14%	-26%	x
O=C(NC(=S)N(Cc1ccccc1)Cc1ccccc1)C1CCCCC1	3%	5%	u	14%	23µM*	i
Cc1[nH]n(-c2ccccc2)c(=O)c1/C=N/NC(=O)c1cccc(F)c1	16µM*	x	5.2µM*	u	4.1µM*	u
O=C(/C=C/c1ccccc1)Nc1ccc(Cl)cn1	-8%	35%	2.6µM*	-21%	3.3µM*	i
COc1ccc(C(=O)c2ccc(Cl)cc2Cl)cc1	-25%	15%	-27%	-31%	u	i
COc1c(Cl)cc(Cl)cc1C(=O)Nc1ccc(CN2CCCCC2)cc1	-2%	u	u	-1%	16µM*	u

Bioassay records deposited in PubChem BioAssay by National Center for Advancing Translational Sciences (NCATS).
